Data on nine compounds can be found in PubChem BioAssay (NCI).

The nature of experiment [1]: NCI Yeast Anticancer Drug Screen. Data for the rad50 strain (AID 155).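 Also: 0% = growth of vehicle-only cultures of the same strain.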 As to conditions: S. cerevisiae rad50 strain growth inhibition, active compounds read high. The method, boiled down: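 Readout: growth inhibition relative to vehicle-treated cultures. Compound exposure was carried out in a genetically defined yeast strain deficient in DNA damage repair.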
A short description of experiment [2]: NCI Yeast Anticancer Drug Screen. Data for the mec2-1 strain (AID 157). As to conditions: S. cerevisiae mec2-1 strain, active compounds read high. The method in brief:
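Mutant yeast (mec2-1) grown with compound; growth inhibition relative to vehicle control reported.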

A short description of experiment [3]: NCI Yeast Anticancer Drug Screen. Data for the sgs1 mgt1 strain (AID 161).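 Also: 0% = growth of cultures given vehicle only.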 The settings on record: S. cerevisiae sgs1 mgt1 strain, active compounds read high. The method in brief:
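This yeast growth screen uses a strain with defined DNA-repair lesions; compound-treated growth is compared with vehicle-treated growth.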

Experiment [4] is described as follows: NCI Yeast Anticancer Drug Screen. Data for the cln2 rad14 strain (AID 165).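 Also: 0% = growth equal to vehicle treated cultures.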 As to conditions: S. cerevisiae cln2 rad14 strain, active compounds read high. The method, boiled down:
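Readout is yeast growth inhibition versus vehicle-treated controls, using a strain with cln2 and rad14 alterations exposed to compound.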

The nature of experiment [5]: NCI Yeast Anticancer Drug Screen. Data for the bub3 strain (AID 167). As to conditions: S. cerevisiae bub3 mutant strain, active compounds read high. The method, boiled down:
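Readout: yeast growth inhibition, expressed relative to vehicle-only wells. The test organism is a mutant strain from a panel with lesions in DNA repair or checkpoint genes.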

A short description of experiment [6]: NCI Yeast Anticancer Drug Screen. Data for the mlh1 rad18 strain (AID 175). As to conditions: S. cerevisiae mlh1 rad18 strain growth inhibition, active compounds read high. The method in brief: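 Genetically defined yeast (DNA repair-deficient) exposed to compounds; growth inhibition determined relative to vehicle.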
Setting [7] is: at 5.0 µM (retest, dose inferred, filed as 0.5).
Where [8] appears, read: at 50.0 µM (retest, dose inferred, filed as 5.0).

SMILES strings stand for the structures. This is part of a sample that, as a whole, favours compounds with a hit. Of some 79,000 tested, about 15% had one in any assay. Unmarked numbers belong to inactive results. Calls of active or inactive are those of the source. Rule as the data show it: active = growth inhibition above about 70%; inactive = the rest.

As for `COc1cccc2c1OC(c1cccc3ccccc13)C([N+](=O)[O-])=C2` (configuration not stated), the growth inhibition is 49% in experiment [1] (setting [7]); 75% (active) in experiment [1] (setting [8]); 62.3% in experiment [1] (at 50.0 µM); 32% in experiment [2] (setting [7]); 67% in experiment [2] (setting [8]); 62.1% in experiment [2] (at 50.0 µM). In addition, the growth inhibition in experiment [3] (setting [7]) is 39%; in experiment [3] (setting [8]) it was 70% (active); in experiment [3] (at 50.0 µM), 61.4%; in experiment [4] (setting [7]), 22%; in experiment [4] (setting [8]), 62%; in experiment [4] (at 50.0 µM), 47%. Further, the growth inhibition is 47% in experiment [5] (setting [7]); 74% (active) in experiment [5] (setting [8]); 54.8% in experiment [5] (at 50.0 µM); 49% in experiment [6] (setting [7]); 81% (active) in experiment [6] (setting [8]); 58.8% in experiment [6] (at 50.0 µM).

`CC12CCC3C(CCC4CC(O)CCC43C)C1CC=CO2` (configuration not stated): the growth inhibition was 1% in experiment [1] (setting [7]); 98% (active) in experiment [1] (setting [8]); 23.4% in experiment [1] (at 50.0 µM); 32% in experiment [2] (setting [7]); 99% (active) in experiment [2] (setting [8]); 50.6% in experiment [2] (at 50.0 µM). The growth inhibition in experiment [3] (setting [7]) is 17%; in experiment [3] (setting [8]) it was 99% (active); in experiment [3] (at 50.0 µM) it was 11.3%; in experiment [4] (setting [7]), 0%; in experiment [4] (setting [8]) it was 99% (active); in experiment [4] (at 50.0 µM), -1.5%. Besides, the growth inhibition in experiment [5] (setting [7]) was 45%; in experiment [5] (setting [8]) it was 98% (active); in experiment [5] (at 50.0 µM), 59.4%; in experiment [6] (setting [7]), 24%; in experiment [6] (setting [8]), 99% (active); in experiment [6] (at 50.0 µM), 68.9%.

As for `CC(C)c1ccc2c(c1)CC[C@H]1[C@](C)(CN)CCC[C@]21C`, the growth inhibition in experiment [1] (setting [7]) was 3%; in experiment [1] (setting [8]), 98% (active); in experiment [1] (at 50.0 µM), 98.8% (active); in experiment [2] (setting [7]) it was 2%; in experiment [2] (setting [8]), 98% (active); in experiment [2] (at 50.0 µM) it was 89.2% (active). Besides, the growth inhibition in experiment [3] (setting [7]) is 11%; in experiment [3] (setting [8]) it was 99% (active); in experiment [3] (at 50.0 µM), 99.7% (active); in experiment [4] (setting [7]), 3%; in experiment [4] (setting [8]) it was 97% (active); in experiment [4] (at 50.0 µM), 91.8% (active). For the same compound, the growth inhibition in experiment [5] (setting [7]) was 7%; in experiment [5] (setting [8]), 99% (active); in experiment [5] (at 50.0 µM), 90% (active); in experiment [6] (setting [7]), -9%; in experiment [6] (setting [8]) it was 98% (active); in experiment [6] (at 50.0 µM), 98.4% (active).

Consider `COc1cccc(C=O)c1O`, for which the growth inhibition in experiment [1] (setting [7]) is 6%; in experiment [1] (setting [8]), 75% (active); in experiment [1] (at 50.0 µM), 74.6% (active); in experiment [2] (setting [7]), -3%; in experiment [2] (setting [8]), 21%; in experiment [2] (at 50.0 µM), 1.05%. The growth inhibition is 1% in experiment [3] (setting [7]); 29% in experiment [3] (setting [8]); 17.5% in experiment [3] (at 50.0 µM); 1% in experiment [4] (setting [7]); 23% in experiment [4] (setting [8]); -23.5% in experiment [4] (at 50.0 µM). Moreover, the growth inhibition in experiment [5] (setting [7]) was -6%; in experiment [5] (setting [8]), 0%; in experiment [5] (at 50.0 µM), -9.35%; in experiment [6] (setting [7]), 1%; in experiment [6] (setting [8]), 66%; in experiment [6] (at 50.0 µM) it was 62.5%.

`CC(C)N=C(NC(C)C)SCCCCCCSC(=NC(C)C)NC(C)C`: the growth inhibition in experiment [1] (setting [7]) was 2%; in experiment [1] (setting [8]), -2%; in experiment [1] (at 50.0 µM), 12.3%; in experiment [2] (setting [7]), -1%; in experiment [2] (setting [8]) it was 1%; in experiment [2] (at 50.0 µM), -17.2%. For the same compound, the growth inhibition in experiment [3] (setting [7]) is -7%; in experiment [3] (setting [8]), 1%; in experiment [3] (at 50.0 µM), 2.4%; in experiment [4] (setting [7]), -6%; in experiment [4] (setting [8]), -1%; in experiment [4] (at 50.0 µM), 76.2% (active). The growth inhibition in experiment [5] (setting [7]) was 3%; in experiment [5] (setting [8]), -2%; in experiment [5] (at 50.0 µM) it was -16.2%; in experiment [6] (setting [7]) it was -1%; in experiment [6] (setting [8]), -5%; in experiment [6] (at 50.0 µM), 6.9%.

As for `Cc1c(Cl)c(Cl)cc([N+](=O)[O-])c1Cl`, the growth inhibition is 41% in experiment [1] (setting [7]); 49% in experiment [1] (setting [8]); 24.9% in experiment [1] (at 50.0 µM); 51% in experiment [2] (setting [7]); 45% in experiment [2] (setting [8]); 37.6% in experiment [2] (at 50.0 µM). The growth inhibition in experiment [3] (setting [7]) was -5%; in experiment [3] (setting [8]), 15%; in experiment [3] (at 50.0 µM), 46%; in experiment [4] (setting [7]) it was 31%; in experiment [4] (setting [8]), 47%; in experiment [4] (at 50.0 µM), -6.9%. Besides, the growth inhibition was 11% in experiment [5] (setting [7]); 38% in experiment [5] (setting [8]); 52.4% in experiment [5] (at 50.0 µM); 25% in experiment [6] (setting [7]); 46% in experiment [6] (setting [8]); 19.4% in experiment [6] (at 50.0 µM).

Turning to `Cc1cccc2c1NC(c1c(C)[nH]c3ccccc13)C2` (configuration not stated), the growth inhibition in experiment [1] (setting [7]) is 1%; in experiment [1] (setting [8]) it was 10%; in experiment [1] (at 50.0 µM), 28.8%; in experiment [2] (setting [7]), -1%; in experiment [2] (setting [8]) it was 5%; in experiment [2] (at 50.0 µM) it was 25.3%. The growth inhibition is -4% in experiment [3] (setting [7]); 8% in experiment [3] (setting [8]); 27.2% in experiment [3] (at 50.0 µM); 0% in experiment [4] (setting [7]); -2% in experiment [4] (setting [8]); 30.4% in experiment [4] (at 50.0 µM). Besides, the growth inhibition in experiment [5] (setting [7]) is -3%; in experiment [5] (setting [8]) it was 17%; in experiment [5] (at 50.0 µM) it was 30.1%; in experiment [6] (setting [7]), -3%; in experiment [6] (setting [8]) it was -22%; in experiment [6] (at 50.0 µM) it was 67.2%.

Consider `Nc1ncnc2c1ncn2C1OCC(O)C1O` (configuration not stated), for which the growth inhibition is 24% in experiment [1] (setting [7]); 66% in experiment [1] (setting [8]); 81.6% (active) in experiment [1] (at 50.0 µM); 33% in experiment [2] (setting [7]); 68% in experiment [2] (setting [8]); 78.2% (active) in experiment [2] (at 50.0 µM). Further, the growth inhibition was 20% in experiment [3] (setting [7]); 74% (active) in experiment [3] (setting [8]); 72.9% (active) in experiment [3] (at 50.0 µM); 29% in experiment [4] (setting [7]); 58% in experiment [4] (setting [8]); 64.5% in experiment [4] (at 50.0 µM). The growth inhibition was 20% in experiment [5] (setting [7]); 82% (active) in experiment [5] (setting [8]); 82.7% (active) in experiment [5] (at 50.0 µM); 21% in experiment [6] (setting [7]); 86% (active) in experiment [6] (setting [8]); 82.2% (active) in experiment [6] (at 50.0 µM).

For the compound `COc1cc(/C=C/C(=O)c2ccc(O)c(OC)c2)ccc1O`, the growth inhibition in experiment [1] (setting [7]) was 20%; in experiment [1] (setting [8]) it was 38%; in experiment [1] (at 50.0 µM), 14%; in experiment [2] (setting [7]), 16%; in experiment [2] (setting [8]), 29%; in experiment [2] (at 50.0 µM), 47.8%. The growth inhibition in experiment [3] (setting [7]) is 9%; in experiment [3] (setting [8]), 26%; in experiment [3] (at 50.0 µM) it was 54%; in experiment [4] (setting [7]), 8%; in experiment [4] (setting [8]), 27%; in experiment [4] (at 50.0 µM) it was 34.2%. Further, the growth inhibition was 17% in experiment [5] (setting [7]); 67% in experiment [5] (setting [8]); 56.1% in experiment [5] (at 50.0 µM); 18% in experiment [6] (setting [7]); 31% in experiment [6] (setting [8]); 6.6% in experiment [6] (at 50.0 µM).
